# Laboratory results as given in article PMC11062922 (Nature Chemical Biology, 2023).
# Where two headings read alike, the source gives them in different places.
# Key:
# HSP90B1 = tested on: HSP90B1; set-up: species or system human, MV4-11 + K-562 + COLO205 + SK-N-BE2 + OVCAR-8; conditions: read-out: apparent Kd; compound concentrations:100 nM and 1000 nM (sheet 'Samples'); n = 1
# CIT = tested on: CIT; set-up: species or system human, MV4-11 + K-562 + COLO205 + SK-N-BE2 + OVCAR-8; conditions: compound concentrations:0.3nM, 1nM, 3nM, 10nM, 30nM, 100nM, 300nM, 1000nM,R2:0.97918771846363795,slope:1.88206182244377,EC50 Standard Error, by the legend:Standard error of the EC50 estimation as provided by the drc package.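 Further: competition pulldown with Kinobeads ε in cell lysates, inhibitor preincubated 45 min at 4 °C, bound kinases quantified by LC–MS/MS against DMSO control.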
# NEK1 = tested on: NEK1; set-up: species or system human, MV4-11 + K-562 + COLO205 + SK-N-BE2 + OVCAR-8; conditions: read-out: apparent Kd, n = 1
# PLK1 = tested on: PLK1; set-up: species or system human, MV4-11 + K-562 + COLO205 + SK-N-BE2 + OVCAR-8; conditions: read-out: apparent Kd; compound concentrations: 100 nM and 1000 nM (sheet 'Samples'), CATDS: 1.2041031249847799E-2; n = 1
# GRK6 = tested on: GRK6; set-up: species or system human, MV4-11 + K-562 + COLO205 + SK-N-BE2 + OVCAR-8; conditions: read-out: apparent Kd; compound concentrations: 100 nM and 1000 nM (sheet 'Samples'), CATDS: 6.7200037487984698E-3; n = 1
# CSNK2A1 = conditions: hek293t cells
# CSNK2A2 = conditions: hek293t cells
# RIPK3 = tested on: RIPK3; set-up: species or system human, MV4-11 + K-562 + COLO205 + SK-N-BE2 + OVCAR-8; conditions: read-out: apparent Kd, n = 1
# CAMK2B = tested on: CAMK2B; set-up: species or system human, MV4-11 + K-562 + COLO205 + SK-N-BE2 + OVCAR-8; conditions: read-out: apparent Kd; compound concentrations: 100 nM and 1000 nM (sheet 'Samples'), CATDS: 6.4404686092337498E-3; n = 1
# CAMK2G = tested on: CAMK2G; set-up: species or system human, MV4-11 + K-562 + COLO205 + SK-N-BE2 + OVCAR-8; conditions: read-out: apparent Kd, compound concentrations: 100 nM and 1000 nM (sheet 'Samples'), n = 1
# CDK12 = tested on: CDK12; set-up: species or system human, MV4-11 + K-562 + COLO205 + SK-N-BE2 + OVCAR-8; conditions: read-out: apparent Kd; compound concentrations: 100 nM and 1000 nM (sheet 'Samples'), CATDS: 3.82162717704907E-3; n = 1
# MAP3K1 = tested on: MAP3K1; set-up: species or system human, MV4-11 + K-562 + COLO205 + SK-N-BE2 + OVCAR-8; conditions: read-out: apparent Kd; compound concentrations: 100 nM and 1000 nM (sheet 'Samples'), CATDS: 4.4631882369260602E-3; n = 1
# MAP3K6 = tested on: MAP3K6; set-up: species or system human, MV4-11 + K-562 + COLO205 + SK-N-BE2 + OVCAR-8; conditions: read-out: apparent Kd; compound concentrations: 100 nM and 1000 nM (sheet 'Samples'), CATDS: 4.1891325824414301E-3; n = 1
# MDN1 = tested on: MDN1; set-up: species or system human, MV4-11 + K-562 + COLO205 + SK-N-BE2 + OVCAR-8; conditions: read-out: apparent Kd; compound concentrations: 100 nM and 1000 nM (sheet 'Samples'), CATDS: 5.0398543071368297E-3; n = 1
# PI4KB = tested on: PI4KB; set-up: species or system human, MV4-11 + K-562 + COLO205 + SK-N-BE2 + OVCAR-8; conditions: read-out: apparent Kd, n = 1
# PIK3CB = tested on: PIK3CB; set-up: species or system human, MV4-11 + K-562 + COLO205 + SK-N-BE2 + OVCAR-8; conditions: read-out: apparent Kd; compound concentrations: 100 nM and 1000 nM (sheet 'Samples'), CATDS: 8.3047003401232992E-3; n = 1
# ADRBK1 = tested on: ADRBK1; set-up: species or system human, MV4-11 + K-562 + COLO205 + SK-N-BE2 + OVCAR-8; conditions: read-out: apparent Kd; compound concentrations: 100 nM and 1000 nM (sheet 'Samples'), CATDS: 0.10043155858125399; n = 1
# PIM3 = tested on: PIM3; set-up: species or system human, MV4-11 + K-562 + COLO205 + SK-N-BE2 + OVCAR-8; conditions: read-out: apparent Kd; compound concentrations: 100 nM and 1000 nM (sheet 'Samples'), CATDS: 5.1317659487183503E-2; n = 1
# [1] = compound concentrations:100 nM and 1000 nM (sheet 'Samples')
compound,measurement,setting,value
CCn1c(-c2nonc2N)nc2c(C#CC(C)(C)O)nc(OCCN)cc21.CCn1c(-c2nonc2N)nc2c(C#CC(C)(C)O)nc(OCCN)cc21.Cl.Cl [GSK902056A],potency estimated from few doses,HSP90B1,0.769 µM
same,EC50,CIT,0.279 µM
same,Kd,CIT; read-out: apparent Kd,0.279 µM
Cc1cccc(-c2nc(Nc3ccncc3)c3sccc3n2)n1 [GW869641X],potency estimated from few doses,HSP90B1,1.25 µM
COc1ccc(Nc2ncc(C#N)c(Nc3ccccc3C(N)=O)n2)cc1N1CCN(C)CC1.Cl [GSK1558669A],potency estimated from few doses,"NEK1; compound concentrations: 100 nM and 1000 nM (sheet 'Samples'), CATDS: 8.9161421311332902E-3",0.272 µM
same,potency estimated from few doses,PLK1,0.113 µM
O=C1N=C(NCCc2ccc(Cl)cc2)S/C1=C\c1ccc2ncccc2c1 [RO4498479-000],potency estimated from few doses,GRK6,1.96 µM
COc1cc(Nc2ncc3c(C)nc(-c4cc5ccccc5[nH]4)n3n2)cc(OC)c1OC [GW869516X],IC50,"CSNK2A1; read-out: Average, SD, n = 2",0.446 µM
same,IC50,CSNK2A1; read-out: Rep 1,0.471 µM
same,IC50,CSNK2A1; read-out: Rep 2,0.421 µM
same,IC50,"CSNK2A2; read-out: Average, SD, n = 2",0.319 µM
same,IC50,CSNK2A2; read-out: Rep 1,0.135 µM
same,IC50,CSNK2A2; read-out: Rep 2,0.503 µM
Cl.NCc1ccc(-c2nc(-c3ccc(Cl)c(O)c3)c(-c3ccncc3)[nH]2)cc1 [SB-476429-A],potency estimated from few doses,RIPK3; [1],1.2 µM
Cn1ncc2c(N)ncnc21 [SKF-18267],potency estimated from few doses,CAMK2B,0.514 µM
same,potency estimated from few doses,CAMK2G; CATDS: 7.7542498365532697E-3,0.382 µM
same,potency estimated from few doses,CDK12,1.51 µM
same,potency estimated from few doses,MAP3K1,1.03 µM
same,potency estimated from few doses,MAP3K6,1.19 µM
same,potency estimated from few doses,MDN1,0.801 µM
same,potency estimated from few doses,"NEK1; compound concentrations: 100 nM and 1000 nM (sheet 'Samples'), CATDS: 3.5725639465568099E-3",1.82 µM
same,potency estimated from few doses,"PI4KB; compound concentrations: 100 nM and 1000 nM (sheet 'Samples'), CATDS: 8.6005526131726403E-3",0.328 µM
same,potency estimated from few doses,PIK3CB,0.345 µM
same,potency estimated from few doses,"RIPK3; compound concentrations: 100 nM and 1000 nM (sheet 'Samples'), CATDS: 3.42256468250394E-3",2.08 µM
CN(c1ccc(NC(=O)N2CCN(CCCN3CCOCC3)CC2)cc1)c1ccnc(Nc2ccc(CS(C)(=O)=O)cc2)n1.Cl [GW830899A],potency estimated from few doses,CAMK2G; CATDS: 3.6233110942478698E-2,0.457 µM
COc1ccc(-c2cc3c(N)ncnc3o2)cc1 [GW642138X],potency estimated from few doses,ADRBK1,1.82 µM
O=C(O)C(F)(F)F.O=c1[nH]ccc2nc(N[C@@H]3CCNC3)nc(Nc3ccc4c(c3)S(=O)(=O)CC4)c12 [GSK2181306A],potency estimated from few doses,PIM3,0.0364 µM
Cc1cccc(Nc2nc(N[C@H]3CCNC3)ncc2C(N)=O)c1.Cl [GSK2197149A],potency estimated from few doses,PI4KB; [1],0.892 µM
CC(C)Oc1ccc2c(-c3ccnc(Nc4ccc(N5CCN(C)CC5)cc4)n3)cnn2n1 [GW696155X],potency estimated from few doses,NEK1; [1],1.13 µM
